This is a sample that favours compounds with a hit; in the whole collection about 6.8% have one here.
C diff HTS – C. difficile growth inhibitors, primary screen, HTS. Clostridium difficile clinical isolate growth, OD600, 24 h; stronger effect = lower value. growth activity, negative = inhibition, % at 16 µg/mL (by protocol). actives 0.25% (n = 86,000);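 active = mean growth activity at or below -80% and every replicate also at or below -80%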
Pf Dd2 inh – P. falciparum Dd2 growth inhibitors, primary screen, SYBR Green fluorescence, single dose replicates; actives 2.3% (n = 94,000); activity change, % at 10 µM; AID 1159554, 2015; 72 h; stronger effect = lower value; in the data active = activity change below about -80%
Tcruzi prolif – T. cruzi intracellular proliferation inhibitors, primary screen, cell-based, beta-gal Tulahuen parasites, NIH3T3 host, luminescence; T. cruzi beta-gal in NIH3T3, GalScreen luminescence, 90 h; inhibition, % at 8.34 µM; actives 5.9% (n = 77,000); AID 624255, 2012;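 active = mean inhibition above about 93%, with at least 55% of replicates each passing it, limit read from the data, passing the limit was not always enough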
Numbers stand for hits; i = inactive; ? = inconclusive; nt = no result given; ! = not confirmed by another sample.

SMILES | C diff HTS | Pf Dd2 inh | Tcruzi prolif
C[C@H]1CN([C@@H](C)CO)C(=O)c2c(c3ccccc3n2C)-c2ccccc2CO[C@@H]1CN(C)C(=O)Nc1cccc(C(F)(F)F)c1 | i | -94.4 | nt
O=C(C[C@@H]1CC[C@H](NC(=O)Nc2ccccc2)[C@H](CO)O1)NCc1ccccn1 | i | i | i
CCCC(=O)N1CC2(CCN(C(=O)Nc3cccc(F)c3)CC2)c2c(n(C)c3cc(OC)ccc23)[C@H]1CO | i | -86 | nt
C[C@@H]1CN([C@@H](C)CO)C(=O)c2cccc(NC(=O)CCCCCC(=O)Nc3ccccc3N)c2O[C@@H]1CN(C)Cc1ccc(Cl)c(Cl)c1 | nt | -93 | i
Cc1ccc(S(=O)(=O)Nc2ccc3c(c2)C(=O)N([C@H](C)CO)C[C@H](C)[C@@H](CN(C)C(=O)Nc2ccccc2)OCCCC[C@@H](C)O3)cc1 | nt | i | i
C[C@@H]1CN([C@H](C)CO)C(=O)c2cc(NC(=O)c3ccccc3)ccc2O[C@@H](C)CCCCO[C@@H]1CN(C)Cc1ccncc1 | i | i | i
C[C@@H]1CCCCO[C@H](CN(C)C(=O)NC2CCCCC2)[C@H](C)CN([C@H](C)CO)C(=O)c2cc(NS(=O)(=O)c3cccs3)ccc2O1 | i | -82 | i
CCCNC(=O)C[C@@H]1CC[C@H]2[C@@H](COC[C@@H](O)CN2Cc2cccc(F)c2)O1 | i | i | i
COc1cccc(NC(=O)N(C)C[C@@H]2Oc3ncc(C#Cc4ccncc4)cc3C(=O)N([C@H](C)CO)C[C@@H]2C)c1 | i | i | nt
C[C@@H]1CCCCO[C@@H](CN(C)Cc2ccc(C(F)(F)F)cc2)[C@@H](C)CN([C@H](C)CO)C(=O)c2cc(NC(=O)Cc3ccccc3)ccc2O1 | nt | i | i
COc1ccccc1S(=O)(=O)N1C[C@@H]2N[C@H](C1)C2c1ccc(-c2ccccc2C)cc1 (stereo partly specified) | i | i | nt
C[C@H]1CN([C@@H](C)CO)C(=O)c2c(c3ccccc3n2C)-c2ccccc2CO[C@@H]1CN(C)Cc1ccc(F)cc1 | i | -83 | nt
C[C@H](O)C#Cc1ccc2c(c1)O[C@@H](CN(C)Cc1cccnc1)[C@@H](C)CN([C@H](C)CO)S2(=O)=O | i | i | i
COc1ccccc1NC(=O)N1C[C@H](O)COC[C@H]2O[C@@H](CC(=O)N3CCC(Cc4ccccc4)CC3)CC[C@@H]21 | i | i | i
COc1ccc(S(=O)(=O)Nc2ccc3c(c2)CC(=O)N([C@H](C)CO)C[C@H](C)[C@@H](CN(C)S(=O)(=O)c2ccc(OC)cc2)O3)cc1 | i | i | i
CCC(=O)N1[C@@H]2c3ccc(-c4cccnc4)c(=O)n3C[C@H]1[C@H](CO)[C@H]2C(=O)NC1CCC1 | i | i | i
C[C@@H]1CN([C@H](C)CO)C(=O)c2ccccc2-c2ccccc2CO[C@@H]1CN(C)Cc1ccc(Cl)c(Cl)c1 | i | ? | nt
C[C@@H]1CCCCO[C@@H](CN(C)C(=O)c2ccncc2)[C@H](C)CN([C@H](C)CO)C(=O)c2cc(NC(=O)NC3CCCCC3)ccc2O1 | i | i | i
C[C@@H]1CN([C@@H](C)CO)C(=O)Cc2cc(NC(=O)Nc3ccc(C(F)(F)F)cc3)ccc2O[C@H]1CN(C)CC1CCCCC1 | i | -87 | i
O=C(Nc1ccccc1F)N[C@@H]1C=C[C@@H](CC(=O)N2CCCCC2)O[C@@H]1CO | i | i | i
CCCN1[C@@H]2c3ccc(/C=C/c4ccccc4)c(=O)n3C[C@@H]2[C@@H](CO)[C@@H]1C(=O)N1CCOCC1 | i | i | i
O=C(C[C@H]1C[C@@H]2c3cc(NC(=O)C4CCC4)ccc3O[C@@H]2[C@@H](CO)O1)NCc1cccc(F)c1 | nt | i | i
O=S(=O)(c1ccc(-c2ccccc2)cc1)N1C[C@@H]2N[C@H](C1)C2c1ccc(-c2ccccc2)cc1 (stereo partly specified) | i | -87! | nt
COc1ccc2c3c([nH]c2c1)[C@H](CO)N(S(=O)(=O)c1ccc(C)cc1)CC31CCN(C(=O)Cc2cccnc2)CC1 | i | -86 | nt
Cc1noc(C)c1S(=O)(=O)Nc1ccc2c(c1)C(=O)N([C@@H](C)CO)C[C@H](C)[C@H](CN(C)C)OCCCC[C@H](C)O2 | i | i | i
SMILES | C diff HTS | Pf Dd2 inh | Tcruzi prolif
C[C@@H]1CN([C@@H](C)CO)S(=O)(=O)c2ccc(Br)cc2O[C@@H]1CN(C)S(=O)(=O)c1ccc(F)cc1 | i | i | i
COc1ccc(S(=O)(=O)N(C)C[C@@H]2OCCCC[C@H](C)Oc3ccc(NS(=O)(=O)c4ccc(Cl)cc4)cc3C(=O)N([C@@H](C)CO)C[C@@H]2C)cc1 | i | i | nt
C[C@H](CO)N1C[C@H](C)[C@@H](CN(C)C(=O)Nc2cccc(C(F)(F)F)c2)OCc2ccccc2-c2c(n(C)c3ccccc23)C1=O | i | -85.5 | nt
COCC(=O)N1CCCCN2[C@H](CO)[C@@H](c3ccc(C#Cc4ccc(OC)cc4)cc3)[C@H]2C1 | i | i | i
O=C(C[C@@H]1CC[C@@H]2[C@H](COC[C@@H](O)CN2Cc2cccc(C(F)(F)F)c2)O1)NCc1ccccc1 | nt | i | i
O=C(Nc1ccc(C(F)(F)F)cc1)N1[C@@H]2CNC[C@H]1C2c1ccc(/C=C/c2ccccc2)cc1 (stereo partly specified) | -103! | ? | nt

Source: PubChem
